For 8 compounds, growth results are on record in PubChem BioAssay (NCI).

Compounds without any hit were thinned out: in the full panel of roughly 83,000, 20% have a hit.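 Plates (96-well) were seeded with cells, treated with compound at one concentration, and incubated for 48 hours before percent growth was determined.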 Unmarked numbers belong to inactive results. Calls of active or inactive are those of the source. The calls were made as follows: active = growth percent below 10; inactive = the rest.

Among the test systems are NCI-H23 lung; NCI-H226 lung; NCI-H322M lung; HOP-62 NSCLC; NCI-H460 lung; HOP-92 NSCLC; NCI-H522 lung; A549/ATCC NSCLC; 786-0 renal; COLO 205 colon; DU-145 prostate; K-562 leukemia; MALME-3M melanoma; MDA-MB-231 breast; RXF 393 renal; SF-268 CNS; SF-295 CNS; SF-539 CNS; UACC-257 melanoma; M14 melanoma.
Test in all cases: NCI-60 one-dose screen, 48 h (100 = growth as untreated, 0 = no growth, -100 = all killed)
Common to all, as to conditions: 10 µM unless noted

With `Cc1cc(N(CCCl)CCCl)ccc1C=Nc1ccc(-c2csc(Cc3ccccc3)n2)cc1`, the growth in the experiment on NCI-H23 lung is 59.1%; with NCI-H226 lung, 54.6%; with NCI-H322M lung it was 76.6%; in the experiment on HOP-62 NSCLC it was 65.1%; in the experiment with NCI-H460 lung, 25.5%; in the experiment with HOP-92 NSCLC, 47.5%. Moreover, the growth with NCI-H522 lung was 69.7%; in the experiment with A549/ATCC NSCLC, 50.7%; in the experiment with 786-0 renal it was 50.8%; in the experiment with COLO 205 colon, 74.1%; in the experiment with DU-145 prostate, 57.1%; with K-562 leukemia it was 56.8%. In addition, the growth in the experiment on MALME-3M melanoma was 70.8%; in the experiment on MDA-MB-231 breast it was 83.3%; in the experiment on RXF 393 renal, 83.8%; in the experiment with SF-268 CNS, 65.6%; in the experiment with SF-295 CNS, 13.4%; in the experiment with SF-539 CNS it was 49.3%. Moreover, the growth was 46.2% in the experiment on UACC-257 melanoma and 79.8% with M14 melanoma.
In the case of `CC1=C([Te]c2ccc(O)cc2)C(=O)c2ccccc2C1=O`, the growth was -19.6% (active) with NCI-H23 lung; -35.4% (active) in the experiment with NCI-H226 lung; 22.3% in the experiment with NCI-H322M lung; -25.2% (active) with HOP-62 NSCLC; -27.6% (active) with NCI-H460 lung; -56.5% (active) with HOP-92 NSCLC. The growth is 0.775% (active) in the experiment with NCI-H522 lung; 6.97% (active) in the experiment on A549/ATCC NSCLC; -1.41% (active) with 786-0 renal; -88.5% (active) with COLO 205 colon; 7.43% (active) with DU-145 prostate; -36.6% (active) with K-562 leukemia. Besides, the growth in the experiment with MALME-3M melanoma was 5.22% (active); in the experiment on MDA-MB-231 breast, 3.12% (active); with RXF 393 renal it was -0.398% (active); in the experiment with SF-268 CNS, 13.8%; with SF-295 CNS, -37.4% (active); in the experiment on SF-539 CNS, -19.1% (active). In addition, the growth was 11.7% in the experiment on UACC-257 melanoma and -24.2% (active) in the experiment with M14 melanoma.
`CN1CCC(c2c[nH]c3ccccc23)C1` (stereo not given): the growth in the experiment on NCI-H23 lung was 88.9%; in the experiment on NCI-H226 lung, 106%; in the experiment on NCI-H322M lung it was 118%; in the experiment with HOP-62 NSCLC, 84.3%; in the experiment with NCI-H460 lung it was 124%; with HOP-92 NSCLC it was 92.9%. The growth is 79.5% in the experiment with NCI-H522 lung; 122% with A549/ATCC NSCLC; 99.3% with 786-0 renal; 108% with COLO 205 colon; 110% in the experiment with DU-145 prostate; 109% with K-562 leukemia. The growth was 112% with MALME-3M melanoma; 103% in the experiment on MDA-MB-231 breast; 128% with RXF 393 renal; 111% in the experiment with SF-268 CNS; 105% in the experiment with SF-295 CNS; 127% in the experiment on SF-539 CNS. Moreover, the growth in the experiment on UACC-257 melanoma is 55.5%; in the experiment with M14 melanoma, 93%.
On to `Clc1cc(N2CC2)nc(N2CC2)n1`, for which the growth is 56% in the experiment with NCI-H23 lung; 81.4% with NCI-H226 lung; 103% in the experiment with NCI-H322M lung; 63.9% in the experiment on HOP-62 NSCLC; 23.6% in the experiment with NCI-H460 lung; 68.4% in the experiment with HOP-92 NSCLC. Also, the growth is 67.2% in the experiment with NCI-H522 lung; 62.3% with A549/ATCC NSCLC; 76.1% with 786-0 renal; 81.3% with COLO 205 colon; 52.5% with DU-145 prostate; 69% with K-562 leukemia. Moreover, the growth is 89.7% in the experiment on MALME-3M melanoma; 88.1% in the experiment on MDA-MB-231 breast; 78% with RXF 393 renal; 59.3% in the experiment on SF-268 CNS; 40.7% in the experiment with SF-295 CNS; 43.8% in the experiment with SF-539 CNS. Further, the results for the growth in the experiment with UACC-257 melanoma and in the experiment on M14 melanoma were 76.7% and 57.4%, respectively.
Regarding `Cc1ccc(S(=O)(=O)C(Cl)(Cl)Cl)cc1`, the growth in the experiment on NCI-H23 lung is 98.3%; with NCI-H226 lung it was 80.4%; in the experiment with NCI-H322M lung it was 105%; in the experiment on HOP-62 NSCLC, 90.2%; in the experiment with NCI-H460 lung, 104%; in the experiment with HOP-92 NSCLC, 82.3%. Besides, the growth with NCI-H522 lung was 76.2%; in the experiment on A549/ATCC NSCLC, 77.2%; in the experiment on 786-0 renal, 88.5%; in the experiment on COLO 205 colon it was 99.4%; in the experiment on DU-145 prostate it was 109%; in the experiment on K-562 leukemia, 93.3%. The growth is 92.5% in the experiment with MALME-3M melanoma; 95.8% with MDA-MB-231 breast; 102% in the experiment on RXF 393 renal; 97.5% with SF-268 CNS; 91.1% in the experiment on SF-295 CNS; 99.9% with SF-539 CNS. Moreover, the growth is 86.1% in the experiment with UACC-257 melanoma and 94.6% in the experiment on M14 melanoma.
As to `Oc1c(CCl)cc(Cl)cc1CCl`, the growth in the experiment on NCI-H23 lung was 100%; in the experiment on NCI-H226 lung, 98.8%; in the experiment with NCI-H322M lung, 123%; in the experiment with HOP-62 NSCLC, 95.1%; in the experiment with NCI-H460 lung, 108%; in the experiment with HOP-92 NSCLC, 92.8%. The growth with NCI-H522 lung was 105%; in the experiment with A549/ATCC NSCLC, 116%; in the experiment on 786-0 renal it was 114%; with COLO 205 colon it was 109%; with DU-145 prostate it was 122%; in the experiment with K-562 leukemia, 99.3%. Also, the growth was 110% with MALME-3M melanoma; 104% in the experiment with MDA-MB-231 breast; 119% in the experiment on RXF 393 renal; 104% with SF-268 CNS; 106% in the experiment with SF-295 CNS; 104% in the experiment on SF-539 CNS. For the same compound, the growth with UACC-257 melanoma was 131%; in the experiment with M14 melanoma it was 108%.
Regarding `C1CCC([PH+](C2CCCCC2)C2CCCCC2[PH+](C2CCCCC2)C2CCCCC2)CC1.O=C(C1[CH-]CCCC1)C1CCCC[N-]1.[Au]` (stereo not given), the growth with NCI-H23 lung is -35% (active); in the experiment on NCI-H226 lung, -60.1% (active); in the experiment on NCI-H322M lung, -48% (active); in the experiment on HOP-62 NSCLC, -9.03% (active); with NCI-H460 lung, -49.6% (active); with HOP-92 NSCLC, -36.8% (active). The growth in the experiment with NCI-H522 lung was -22.4% (active); in the experiment on A549/ATCC NSCLC it was -39.9% (active); in the experiment with 786-0 renal, -77.2% (active); in the experiment with COLO 205 colon, -45% (active); in the experiment with DU-145 prostate, -38.7% (active); with K-562 leukemia, 5.08% (active). Besides, the growth in the experiment on MALME-3M melanoma was -66.3% (active); with MDA-MB-231 breast, -54.9% (active); in the experiment on RXF 393 renal it was -95.2% (active); in the experiment on SF-268 CNS, -28.5% (active); in the experiment on SF-295 CNS, -46.8% (active); with SF-539 CNS, -87.9% (active). For the same compound, the growth in the experiment with UACC-257 melanoma was -45.6% (active); in the experiment on M14 melanoma, -52.2% (active).
In the case of `CC[S][Hg][Cl]`, the growth in the experiment with NCI-H23 lung is 102%; in the experiment on NCI-H226 lung it was 113%; in the experiment on NCI-H322M lung, 101%; with HOP-62 NSCLC it was 119%; with NCI-H460 lung, 110%; in the experiment with HOP-92 NSCLC, 113%. The growth in the experiment with NCI-H522 lung is -46.7% (active); with A549/ATCC NSCLC it was 98.8%; with 786-0 renal, 109%; in the experiment with COLO 205 colon, 124%; in the experiment on DU-145 prostate, 103%; in the experiment with K-562 leukemia, 75.4%. Besides, the growth with MALME-3M melanoma was 118%; in the experiment on MDA-MB-231 breast, 114%; in the experiment with RXF 393 renal, 124%; in the experiment on SF-268 CNS it was 103%; with SF-295 CNS, 112%; in the experiment on SF-539 CNS it was 105%. Moreover, the growth was 97.3% with UACC-257 melanoma and 106% with M14 melanoma.
